The source made the active and inactive calls. Calls come from the whole dose curve; as a rule, active = well fitted curve in the direction sought with a large enough effect in the repeat runs; inconclusive = weak or mixed curves; inactive = flat fitted curve, though single readings scatter.
Assay: qHTS assay to test for compound auto fluorescence at 460 nm (blue) in HEK293 cell free culture (AID 720681)
Settings: cell-free medium, autofluorescence 405/460 nm (blue); series mostly up to 91.3 µM; fluorescence, % of fluorescent control: at the top concentration
Source text: U.S. Tox21 Program National Center for Advancing Translational Sciences [NCATS] NIH Chemical Genomics Center [NCGC] U.S. Environmental Protection Agency [EPA] National Institutes of Environmental Health Sciences [NIEHS] National Toxicology Program [NTP] U.S. Food and Drug Administration [FDA] Tox21 Assay Overview: Compound auto fluorescence often interferes with screening of the compound library against various biological targets and signaling pathways. Some of these compounds may have fluorophoric properties. Such properties may interfere with the assay outputs resulting in false positives and/or negatives. To decrease such complications and ensure the compound activities are relevant in terms of biological response, the Tox21 10K compound library was screened for auto fluorescence. From the fluorophores used as reporter signals in our screening assays, the auto fluorescence equivalencies of compounds against three fluorophores have been evaluated: Triamterene, Fluorescein and Rose Bengal sodium for blue, green and red fluorescence, respectively. The fluorescence intensities were measured using Excitation/Emission wavelengths at 405/460nm, 485/535nm and 540/590nm for blue, green and red labels, respectively. This assay includes the blue fluorescence data.
Tox21 Assay Protocol Summary: 5 uL of culture medium (DMEM containing 10% FBS) per well was dispensed into black wall/clear bottom 1536-well plates using a Multidrop Combi Dispenser (ThermoFisher Scientific, Waltham, MA). After 23 nL compound or DMSO vehicle was transferred into assay plate by a pintool work station (Kalypsys, San Diego, CA), fluorescence intensities in the assay plates were measured by an Envision (PerkinElmer, Shelton, CT) plate reader using three labels for measuring blue, green and red fluorescence at […] 460, 535 and 590nm respectively.
For `CC(N)CN` (stereo not given), the “fluorescence, % of fluorescent control” value was -0.145% [at 95.7 µM] (inactive).
In the case of `CC(C)CCCCCOC(=O)CCCCC(=O)OCCCCCC(C)C`, the “fluorescence, % of fluorescent control” value is reported as -0.118% (inactive).
For `CCN(Cc1cccc(S(=O)(=O)O)c1)c1ccc(C(=C2C=CC(=[N+](CC)Cc3cccc(S(=O)(=O)[O-])c3)C=C2)c2ccccc2)cc1`, the “fluorescence, % of fluorescent control” value was 1.35% (inactive).
In the case of `O=C(O)c1cccnc1C(=O)O`, the “fluorescence, % of fluorescent control” value is reported as -0.052% (inactive).
With `NCC1CCCC(CN)C1` (stereo not given) the “fluorescence, % of fluorescent control” value was -0.107% (inactive).
In the case of `CC[C@@H]([C@H](C)O)n1ncn(-c2ccc(N3CCN(c4ccc(OC[C@@H]5CO[C@@](Cn6cncn6)(c6ccc(F)cc6F)C5)cc4)CC3)cc2)c1=O`, the “fluorescence, % of fluorescent control” value is reported as -0.0123% [at 46 µM] (inactive).
In the case of `CC(C)(O)c1ccccc1CC[C@@H](SCC1(CC(=O)O)CC1)c1cccc(/C=C/c2ccc3ccc(Cl)cc3n2)c1`, the “fluorescence, % of fluorescent control” value is reported as 0.265% [at 46 µM] (inactive).
With `C[C@@H]1C[C@H]2[C@@H]3CCC4=CC(=O)C=C[C@]4(C)[C@@]3(F)[C@@H](O)C[C@]2(C)[C@H]1C(=O)CO` the “fluorescence, % of fluorescent control” value was -0.127% [at 46 µM] (inactive).
With `O=C(NCCCN1CCOCC1)c1ccc(Cl)cc1` the “fluorescence, % of fluorescent control” value was 0.0153% [at 46 µM] (inactive).
In the case of `O=C(CCC1CCN(Cc2ccccc2)CC1)c1ccc2c(c1)NCCCC2`, the “fluorescence, % of fluorescent control” value is reported as -0.0897% [at 46 µM] (inactive).
With `C[C@]12CCC(=O)C=C1C=C[C@@H]1[C@@H]2CC[C@@]2(C)[C@H]1CC[C@@]21CCC(=O)O1` the “fluorescence, % of fluorescent control” value was 0.0034% [at 46 µM] (inactive).
In the case of `COc1ccc(C(=O)c2cccc(O)c2)c(OC)c1`, the “fluorescence, % of fluorescent control” value is reported as -0.0224% (inactive).
With `NC(=O)N(O)[C@@H]1COc2cc(OCc3ccccc3)ccc21` the “fluorescence, % of fluorescent control” value was 1.12% (inactive).
For `O=C(O)c1snc(Cl)c1Cl`, the “fluorescence, % of fluorescent control” value was -0.0734% (inactive).
For `CCc1c2c(nc3ccc(OC(=O)N4CCC(N5CCCCC5)CC4)cc13)-c1cc3c(c(=O)n1C2)COC(=O)[C@]3(O)CC`, the Potency was 12.6 µM (active).
With `CCCCC(CC)COC(=O)COc1ccc(Cl)cc1C` (stereo not given) the “fluorescence, % of fluorescent control” value was -0.0484% (inactive).
In the case of `Nc1ccc(Cl)cc1[N+](=O)[O-]`, the “fluorescence, % of fluorescent control” value is reported as -0.0282% (inactive).
For `NC(=O)Cn1c(=O)cc(CCN2CCN(c3nccc4sccc34)CC2)c2ccc(F)cc21`, the “fluorescence, % of fluorescent control” value was -0.0131% (inactive).
With `CC1CC(O)CC(C)(C)C1` (stereo not given) the Potency was “inactive”.
In the case of `OCC1CC=CCC1` (stereo not given), the “fluorescence, % of fluorescent control” value is reported as -0.0015% (inactive).
With `CCc1cccc(N(C)C(N)=Nc2cccc3ccccc23)c1` the “fluorescence, % of fluorescent control” value was -0.11% [at 46 µM] (inactive).
With `CNC(=O)N(c1ccccc1)c1ccccc1` the “fluorescence, % of fluorescent control” value was -0.0072% (inactive).
With `CCC(C(=O)OCCOCCN(CC)CC)c1ccccc1` (stereo not given) the “fluorescence, % of fluorescent control” value was -0.0559% [at 46 µM] (inactive).
In the case of `CCCCCCCCCCCCCCC[C@H](O)[C@@H](N)CO`, the “fluorescence, % of fluorescent control” value is reported as -0.0498% [at 46 µM] (inactive).
For `c1ccc(COCc2ccccc2)cc1`, the “fluorescence, % of fluorescent control” value was -0.116% [at 95.7 µM] (inactive).
In the case of `O=C(CCCCCCC(=O)Nc1ccccc1)NO`, the Potency is reported as “inactive”.
With `C[N+](C)(C)CCOC(N)=O` the “fluorescence, % of fluorescent control” value was -0.0138% [at 46 µM] (inactive).
With `c1cnc2c(n1)CCCC2` the “fluorescence, % of fluorescent control” value was 0.12% (inactive).
In the case of `CC(=O)Nc1ccc(N)cc1`, the “fluorescence, % of fluorescent control” value is reported as -0.0241% [at 95.7 µM] (inactive).
With `O=C(/C=C/c1ccccc1)OCCCc1ccccc1` the “fluorescence, % of fluorescent control” value was 0.127% (inactive).
For `CC#N`, the “fluorescence, % of fluorescent control” value was -0.0421% (inactive).
For `O=C(CCCN1CCC(O)(c2ccc(Br)cc2)CC1)c1ccc(F)cc1`, the fluorescence, % of fluorescent control was 0.0856% [at 18.6 µM] (inactive).
For `CCCCC/C(=C\c1ccccc1)CO`, the “fluorescence, % of fluorescent control” value was -0.0075% [at 95.7 µM] (inactive).
With `COCCOC` the “fluorescence, % of fluorescent control” value was -0.0017% (inactive).
With `CCN(CC)CCNC(=O)c1ccc(NC(C)=O)cc1` the “fluorescence, % of fluorescent control” value was -0.222% [at 46 µM] (inactive).
In the case of `Oc1ccc(Nc2ccccc2)cc1`, the “fluorescence, % of fluorescent control” value is reported as 0.204% (inactive).
With `Cc1ccc(S(=O)(=O)NC2CCCCC2)cc1` the “fluorescence, % of fluorescent control” value was -0.085% (inactive).
With `C[N+]1(C)CCC(=C(c2ccccc2)c2ccccc2)CC1` the fluorescence, % of fluorescent control was -0.269% [at 18.6 µM] (inactive).
With `COCCOC(=O)C1=C(C)NC(C)=C(C(=O)OC/C=C/c2ccccc2)C1c1cccc([N+](=O)[O-])c1` (stereo not given) the “fluorescence, % of fluorescent control” value was -0.0826% [at 46 µM] (inactive).
With `Nc1nc(Cl)nc2c1ncn2[C@@H]1O[C@H](CO)[C@@H](O)[C@@H]1F` the “fluorescence, % of fluorescent control” value was -0.0096% [at 46 µM] (inactive).

From PubChem BioAssay (Tox21)
% is set by controls: 0 for no effect and ±100 for the full control effect; potency is the fitted concentration of half-maximal effect.
